# Assay results reported in PubChem BioAssay (NCI).
# The panel holds about 79,000 compounds, 15% with a hit somewhere; the sample as a whole holds those more often. A number with no mark means an inactive call. The source made the active and inactive calls. Rule as the data show it: active = growth inhibition above about 70%; inactive = the rest. *1 amine or outer side, *2 acyl side, *3 side chain or, on linkers, in order; H or OH if unused. Where a SMILES comes first, the peptide text is derived from it. Bridges are numbered along the chain shown (N, C = ends). [ ]: non-standard residue; d: D form. The star is where a group is joined. ξ: configuration not given here. Fmoc = O=C(OCC1c2ccccc2-c2ccccc21)*; X9 = O=C(C(CCCCNO[*:3])N[*:1])[*:2]; ξW = NC(Cc1c[nH]c2ccccc12)C(=O)O; ξP = O=C(O)C1CCCN1
# Experiments:
# [1] = NCI Yeast Anticancer Drug Screen. Data for the rad50 strain (AID 155);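 also: 0% = growth of vehicle-only cultures of the same strain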; details: S. cerevisiae rad50 strain growth inhibition; at 50.0 µM; stronger effect = higher value
# Outline: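 Inhibition values express reduced yeast growth in compound-treated cultures relative to vehicle-treated controls.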
# [2] = NCI Yeast Anticancer Drug Screen. Data for the mec2-1 strain (AID 157); details: S. cerevisiae mec2-1 strain, at 50.0 µM, stronger effect = higher value
# Outline: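 Compounds were applied to mec2-1 yeast cells. Their growth was then compared with that of vehicle-treated cultures to give growth inhibition.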
# [3] = NCI Yeast Anticancer Drug Screen. Data for the sgs1 mgt1 strain (AID 161);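 also: 0% = growth of cultures given vehicle only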; details: S. cerevisiae sgs1 mgt1 strain, at 50.0 µM, stronger effect = higher value
# Outline: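 Percent growth inhibition was derived by comparing compound-exposed mutant yeast with vehicle-exposed cultures. The strain carries alterations in DNA damage repair.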
# [4] = NCI Yeast Anticancer Drug Screen. Data for the cln2 rad14 strain (AID 165);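 also: 0% = growth equal to vehicle treated cultures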; details: S. cerevisiae cln2 rad14 strain, at 50.0 µM, stronger effect = higher value
# Outline: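 Strain: cln2 rad14 yeast, altered in cell cycle control and DNA damage repair. Read-out: growth inhibition vs vehicle.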
# [5] = NCI Yeast Anticancer Drug Screen. Data for the bub3 strain (AID 167); details: S. cerevisiae bub3 mutant strain, at 50.0 µM, stronger effect = higher value
# Outline: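 Steps: expose the mutant yeast strain to compound; grow alongside vehicle-treated cultures; measure growth; express inhibition against the vehicle cultures.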
# [6] = NCI Yeast Anticancer Drug Screen. Data for the mlh1 rad18 strain (AID 175); details: S. cerevisiae mlh1 rad18 strain growth inhibition; at 50.0 µM; stronger effect = higher value
# Outline: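 A repair-deficient yeast strain is exposed to test compound, and growth is scored relative to vehicle-treated controls.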
SMILES,growth inhibition [1],growth inhibition [2],growth inhibition [3],growth inhibition [4],growth inhibition [5],growth inhibition [6]
c1ccc(CCn2c(-c3ccccn3)nc3ccccc32)nc1,13.2%,-4.25%,18.1%,-24.5%,15.5%,7.95%
COC(=O)C1C2CC3C(OC(=O)C31)C2OC(=O)[C@](OC)(c1ccccc1)C(F)(F)F (stereo partly specified),24.2%,20.9%,10.6%,-25.4%,15.5%,28.6%
CC(C)/C(Cl)=N\OC(=O)Nc1ccc(C#N)cc1,-22.4%,52%,51.2%,11%,60.1%,41%
O=C(Nc1ccccc1)Sc1ccc(Cl)cc1,-12.2%,-13.2%,-22.5%,-20.1%,3.15%,2.85%
CCN(CC)c1ccc2cc(C(=O)NC(=O)Oc3ccccc3)c(=O)oc2c1,25.1%,-5.5%,-6.05%,25.1%,-3.2%,9.35%
CCN(CC)c1ccc2c(C)c(Cc3ccccc3)c(=O)oc2c1,1.8%,-22.8%,24.6%,7.7%,31.9%,0.7%
CNC(=O)n1cncn1,-10.6%,3.35%,-9.75%,0.1%,-2.2%,-12.7%
CCCCNC(=O)Nc1nc2ccccc2s1,25.3%,2.15%,11.5%,38%,-3%,-1.7%
COc1ccc(-n2nc3c(ccc4ccccc43)c2N)cc1,2.8%,-8.5%,16.5%,-2.05%,-0.4%,8.5%
CCN(CC)CC(c1ccccc1)C(C)(O)c1ccccc1 (stereo unspecified),-2%,-10.1%,-8%,10.9%,27.4%,-22.4%
S=C1SCN(C2CCCCCCCCCCC2)CN1C1CCCCCCCCCCC1,-52.5%,-29.1%,-17.9%,-3.7%,-20%,-40.5%
CCOc1c(C)cc(C(C)c2cc3c(cc2OC)OCO3)cc1C (stereo unspecified),19.2%,26%,23.5%,17.4%,51.4%,25.1%
O=C(O)c1[nH]c2ccccc2c(=O)c1-c1ccccc1,11.7%,-31.5%,0.95%,-14.3%,1.05%,-19.4%
Cc1cc2c(c(C(C)(C)C)c1)OC(=O)/C2=C1/C(=O)Oc2c1cc(C)cc2C(C)(C)C,8.3%,-8%,-9.25%,0.85%,2.3%,-12.8%
O=C(O)c1sccc1-c1cccc2ccccc12,0.5%,18.6%,10.9%,-13.3%,-15.6%,-11.8%
Nc1nnnn1NC(=O)c1ccccc1,-2.1%,-6.8%,-5.35%,-11.5%,-6%,-11.3%
Cc1ccc(S(=O)(=O)n2cnc(CC(NC(=O)C3CCC(=O)N3C(=O)OCc3ccccc3)C(=O)N3CCCC3C(=O)NN)c2)cc1 (stereo unspecified),-38.9%,-43.1%,-30.8%,-9.95%,-30.9%,-18.2%
O/N=C(\C(=N/O)Nc1ccc(-c2ccc(NC(=N/O)/C(=N\O)c3ccccc3)cc2)cc1)c1ccccc1,7.35%,-43.4%,-8.5%,1.45%,-14.4%,1.1%
COc1cc(C)c(/C=C/C(=O)N2C(=O)OC[C@@H]2c2ccccc2)c(C)c1,4.35%,-8.75%,21.1%,26.9%,19.1%,18.2%
NC(=O)CCC(NS(=O)(=O)c1ccc(NC(=O)c2ccccc2)cc1)C(=O)O (stereo unspecified),4%,-4.1%,-22.9%,19.6%,-5.7%,-1.95%
CC(=O)Nc1ccc(S(=O)(=O)N2c3ccccc3Sc3ccccc32)cc1,8.95%,-5.9%,4.95%,3.05%,-1.5%,4.2%

SMILES,growth inhibition [1],growth inhibition [2],growth inhibition [3],growth inhibition [4],growth inhibition [5],growth inhibition [6]
COC12OCCN(C)C1=CC(=O)C1N=NCC12 (stereo unspecified),5.75%,1.35%,11.2%,8.3%,-0.3%,7.55%
CC(C)(Oc1ccc(C(=O)c2ccc(Cl)cc2)cc1Cl)C(=O)N1CCN(CCO)CC1,-18.9%,-8.65%,15.9%,12.3%,11.3%,12.9%
O=C(NC1CCC(CC2CCC(NC(=O)C34CC5CC(CC(C5)C3)C4)CC2)CC1)C12CC3CC(CC(C3)C1)C2 (stereo unspecified),-13%,7.6%,19.3%,-6.25%,-1.85%,4.35%
O=C1CSc2nc3ccc(Br)cc3c(=O)n21,16%,9.1%,11.2%,-19.4%,18.6%,20.9%
COc1cc(/C=N/NC(=O)N/N=C/c2cc(OC)c(OC)c(OC)c2)cc(OC)c1OC,-37.9%,-4.8%,-11.1%,10.9%,0.95%,6.4%
Cc1c(Cl)c(=O)oc2cc(OCC(O)COC(C)C)ccc12 (stereo unspecified),-23.7%,-30.9%,-36.3%,-23.2%,-13.3%,-25.4%
O=S(=O)(/C=C/S(=O)(=O)c1ccccc1)c1ccccc1,98.4% (active),98.8% (active),98.8% (active),97.9% (active),98.5% (active),98.2% (active)
O=Cc1ccccc1COC(=O)c1cc(C(=O)OCc2ccccc2C=O)c(C(=O)OCc2ccccc2C=O)cc1C(=O)OCc1ccccc1C=O,13.9%,7.15%,-14.2%,-2.8%,-4.9%,5.25%
COc1ccc(Nc2nc3cc(C(F)(F)F)ccc3nc2-c2ccccc2)cc1OC,2.05%,2.65%,-48.2%,-4.85%,-12.4%,-24.4%
CN(C)c1ccc(/C(=N\O)c2cc[n+](C)cc2)cc1,-28.6%,-23.4%,-13.2%,-34.5%,-0.6%,0.85%
Nc1cccn2cnnc12,0.1%,15.9%,-4.6%,17.4%,23.1%,19.4%
CCN(CC)CCNc1cc2ccccc2c2sc3ccccc3c(=O)c12,98.5% (active),99.2% (active),97.6% (active),98.8% (active),98.2% (active),98.3% (active)
Cc1cccc2c1CCC21OC(=O)c2c1ccc1ccccc21 (stereo unspecified),10.9%,2.7%,6.3%,17.1%,15.2%,15.1%
NC(=O)CNC(=O)C1CCCN1C(=O)C1CCCCNOC(=O)CC[C@@H](NC(=O)OCC2c3ccccc3-c3ccccc32)C(=O)NC(Cc2c[nH]c3ccccc23)C(=O)N1 (stereo partly specified) (Fmoc-[dE][ξW][X9][ξP]G-NH2; ester 1-3),-10.2%,-15.8%,-6.55%,24.1%,-16.2%,-19.6%
COC1CC(OC(=O)c2ccccc2)C(OC(=O)c2ccccc2)C(CBr)O1 (stereo unspecified),85.3% (active),90.2% (active),88.6% (active),91% (active),80.1% (active),89.1% (active)
C1CCC2CC(NC3=NCCO3)CCC2C1 (stereo unspecified),8.85%,21.1%,0.35%,-7%,22.2%,-85.6%
Cc1ccc(-c2nc(SCc3ccc(Cl)cc3)[nH]c(=O)c2CCO)cc1,55.5%,14.3%,38.8%,34.4%,47.7%,32.2%
O=C(O)C1CCCN1Cc1cc2ccccc2c2ccccc12 (stereo unspecified),11.2%,-11.1%,-25.9%,8.6%,-3.3%,26.5%
O=C1O[C@H]2C3C4CCC(C4[C@@H]2I)[C@H]13 (stereo partly specified),-13.7%,-13.8%,-9.1%,19.9%,14.1%,16.6%
NC(=O)NOCC(N)C(=O)O (stereo unspecified),-7.2%,1.8%,1.15%,-41.3%,5.35%,-2.9%
